Records with an inconclusive call do not appear. Where a call stands in place of a potency, no number is given. Calls of active or inactive are those of the source. Unless noted, the call rests on the fitted dose curve; in most records, active means well fitted curve in the direction sought with a large enough effect; inconclusive means small, poorly fitted or top-dose-only effect, or another doubt; inactive means no such curve, though single readings can be large; an effect the other way counts as inactive or inconclusive.
Key:
[1] = test system: Zika virus NS2B-NS3 protease; experiment: Primary screen GU AMC qHTS for Zika virus inhibitors (AID 1347154); further: nearly all actives have a fitted effect of over 70% in size
Procedure, shortened: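 Unlinked Zika NS2B hydrophilic domain/NS3 protease domain noncovalent complex (25 nM final) in 10 mM Tris-HCl pH 8.0, 0.01% Tween 20, with AMC peptide substrate. Fluorescence (ex 340, em 450 nm) change over 15 min, room temperature; percent inhibition fitted to 4-parameter Hill equation.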

[2] = qHTS to identify inhibitors of the type 1 interferon - major histocompatibility complex class I in skeletal muscle: primary screen against the NCATS Mechanism Interrogation Plate v5.0 (MIPE) Libary (AID 1347411); further: nearly all actives have a fitted effect of over 65% in size
Procedure, shortened: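 Immortalized human C25cl48 myoblasts with HiBit knocked into endogenous HLA-B*08:01 were stimulated with 4.0 ng/ml IFN-beta and exposed to compounds (11-point 1:3 titration, top 46 uM final) for 24 hrs at 37 C; HiBiT lytic luminescence measured.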

[3] = Primary qHTS for small molecule stabilizers of the endoplasmic reticulum resident proteome: Secreted ER Calcium Modulated Protein (SERCaMP) assay (AID 1508630)
Procedure, shortened: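 GLuc-SERCaMP-expressing SH-SY5Y cells, pretreated 16 h with compound, are challenged with thapsigargin to empty ER calcium stores; after 4 h, coelenterazine is added directly to the medium and luminescence is imaged.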

[4] = Primary qHTS for inhibitors of nuclear receptor binding SET domain protein 2 (NSD2) in an isogenic RCH-ACV NSD2 p.E1099K mutant (9B) (AID 1645876); further: nearly all actives have a fitted effect of over 70% in size; further: potency means the concentration at half of the fitted maximal effect
[5] = Primary qHTS for inhibitors of nuclear receptor binding SET domain protein 2 (NSD2) in an RCH-ACV wild type WT cells (2C) (AID 1645877); further: nearly all actives have a fitted effect of over 70% in size; further: potency means the concentration at half of the fitted maximal effect
[6] = target: Glutathione peroxidase 1 (Homo sapiens) (UniProt P07203); experiment: Primary qHTS Assay for Inhibitors of Recombinant Selenoprotein Glutathione Peroxidase 1 (GPX1) (AID 1845191); further: nearly all actives have a fitted effect of over 65% in size
Procedure, shortened: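 Recombinant GPX1 (10 nM final) was preincubated with compound for 30 min at room temperature, then reacted with 1 mM GSH, 0.5 mM CHP, 0.5 mM NADPH and 100 nM glutathione reductase; NADPH fluorescence (340/450 nm) was read at 0 and 15 min.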

[7] = target: Phospholipid hydroperoxide glutathione peroxidase GPX4 (Homo sapiens) (UniProt P36969); experiment: Primary qHTS Assay for Inhibitors of Recombinant Selenoprotein Glutathione Peroxidase 4 (GPX4) (AID 1845192); conditions: outcome: dose series up to 50 µM unless noted; further: nearly all actives have a fitted effect of over 65% in size; on activity change, negative = inhibition: series mostly up to about 50 µM
Procedure, shortened: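 GR-coupled readout: 100 nM GR, 1 mM GSH, 0.5 mM NADPH; NADPH fluorescence (ex 340/em 450 nm) read at t=0 and after 15 min RT. GPX4 200 nM, preincubated 30 min with compound; substrate 0.5 mM CHP.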

[8] = qHTS drug screen for cell cycle checkpoint inhibitors in PARPi-resistant BRCA-mutant ovarian cancer cell lines. (AID 1963452; calls by dose curve); conditions: PEO1/OlaR viability, CellTiter-Glo luminescence, 96 h, stronger effect = lower value
Procedure, shortened: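 PEO1, PEO4 and PEO1/OlaR ovarian cancer cells, 600 per well, exposed 96 h at 37C to a dilution series. Viability read by CellTiter-Glo luminescence, normalized to DMSO and empty wells; activity summarized as Z-AUC.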

[9] = target: Calcium and integrin-binding protein 1 (Homo sapiens) (UniProt Q99828); experiment: Primary qHTS for Identification of Calcium Integrin Binding Protein 1 (CIB1) Competitor (AID 1508620);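 on activity change, negative = inhibition: GST tagged CIB1 binding a fluorescein labelled alphaIIb integrin peptide tracer; top concentration of the series differs between compounds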
Procedure, shortened: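 Fluorescence polarization competition: CIB1-GST (1 uM final) preincubated with compound 15 min at room temperature, then FITC-labeled alphaIIb peptide (100 nM final) added for another 15 min. Polarization read at Ex 480/Em 540.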

[10] = target: Cytochrome P450 3A4 (Homo sapiens) (UniProt P08684); experiment: Cytochrome P450 family 3 subfamily A member 4 (CYP3A4) small molecule antagonists: luciferase qHTS assay (AID 1645841; active means well fitted curve in the direction sought with a large enough effect in the repeat runs; an effect the other way counts as inactive or inconclusive; further: nearly all actives have a fitted effect of over 45% in size)
Procedure, shortened: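 P450-Glo CYP3A4 enzyme with proluciferin substrate was preincubated with DMSO-dissolved compounds for 10 min at room temperature. NADPH regeneration solution started a 1 h reaction. Detection reagent stopped it, and luminescence was read after 20 min.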

[11] = target: Cytochrome P450 2C9 (Homo sapiens) (UniProt P11712); experiment: Cytochrome P450 family 2 subfamily C member 9 (CYP2C9) small molecule antagonists: luciferase qHTS assay (AID 1645842; active means well fitted curve in the direction sought with a large enough effect in the repeat runs; an effect the other way counts as inactive or inconclusive; further: nearly all actives have a fitted effect of over 55% in size)
Procedure, shortened: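 Luminescence, after 20 min with luciferin detection reagent, reflected CYP2C9 turnover during a 1 h NADPH-driven reaction at 37C. Enzyme-substrate mix contained 0.4% bovine serum albumin and was preincubated with compound 10 min at room temperature.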

[12] = target: Cytochrome P450 1A2 (Homo sapiens) (UniProt P05177); experiment: p450-cyp1a2 (AID 410; calls by dose curve; further: potency means the concentration at half of the fitted maximal effect)
Procedure, shortened: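 Human CYP1A2 (20nM) demethylated Luciferin-ME at its Km (100uM) in 100mM KPO4. After 10 min compound preincubation, NADPH regeneration ran the reaction 60 min at room temperature. Luciferin was read by luminescence, normalized to 57 uM furafylline.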

[13] = target: Glucocorticoid receptor (Homo sapiens) (UniProt P04150); experiment: GR-GFP Redistribution (AID 450;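 active means compounds whose dose series gives a full or clear partial fitted curve of increased nuclear translocation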; further: potency means the concentration at half of the fitted maximal effect); conditions: U2OS GR-GFP nuclear translocation, laser cytometry, 2 h
[14] = target: Glucocorticoid receptor (Homo sapiens) (UniProt P04150); experiment: GR-EFC Redistribution (AID 451; calls by dose curve; further: potency means the concentration at half of the fitted maximal effect); conditions: CHO-K1 GR-EFC translocation, beta-gal luminescence, 2 h
Procedure, shortened: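 CHO-K1 cells stably expressing nuclear-localized β-gal enzyme acceptor and GR fused C-terminally to the enzyme donor fragment; ligand-driven nuclear translocation restores β-gal by complementation. Compounds titrated up to 46 uM final, 2 h at 37 °C; luminescence read.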

[15] = target: Mitogen-activated protein kinase 10 (Mus musculus) (UniProt Q61831); experiment: JNK3 AlphaScreen Assay (AID 530; active means well fitted curve in either direction with a large enough effect, not every such curve was filed as active;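 further: kinase came from lysate of stimulated human HepG2 cells; signal reports phosphorylation of biotinylated GST-cJun 1-79 at Ser73 with 10 µM ATP; series mostly up to about 57 µM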)
Procedure, shortened: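 JNK3 came from HepG2 lysates pre-activated with IL-1beta and TNF-alpha and phosphorylated biotinylated GST-cJun (1-79) at 10 uM ATP, pH 7.6, room temperature. Compounds were titrated. AlphaScreen signal used anti-phospho-cJun (Ser73) antibody.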

[16] = target: Cytochrome P450 2D6 (Homo sapiens) (UniProt P10635); experiment: qHTS Assay for Inhibitors and Substrates of Cytochrome P450 2D6 (AID 891); further: potency means the concentration at half of the fitted maximal effect; nearly all actives have a fitted effect of over 60% in size
Procedure, shortened: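 Human CYP2D6 (5 nM) with 30 uM Luciferin-ME EGE (at Km) in 100 mM KPO4, compound preincubated 10 min, then NADPH regeneration system for 60 min at room temperature. Luciferin read by luminescence; normalized to 1.43 uM quinidine.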

[17] = target: DNA dC->dU-editing enzyme APOBEC-3G (Homo sapiens) (UniProt Q9HC16); experiment: qHTS for inhibitors of Vif-A3G interactions: Validation (AID 588379)
Procedure, shortened: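 HeLa cells stably expressing Vif and A3G-eYFP, 700 cells/well, incubated overnight at 37 deg C, then exposed to compound overnight at 37 deg C. Inhibition of Vif-mediated degradation read as increased yellow fluorescence (Ex 488/Em 500-530) by laser-scanning cytometry.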

[18] = Counterscreen qHTS for small molecule stabilizers of the endoplasmic reticulum resident proteome: GLuc-NoTag assay (AID 1508627);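 further: SH-SY5Y cells given compound then 100 nM thapsigargin to empty ER calcium; series mostly up to about 76 µM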
Procedure, shortened: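 SH-SY5Y cells stably expressing constitutively secreted GLuc (no SERCaMP tag) were pre-incubated 5 h, treated with compound for 19 h, then 100 nM thapsigargin for 4 h at 37C; medium GLuc read by coelenterazine luminescence.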

[19] = measured here: PEO1 parental Z-AUC

Phospholipid hydroperoxide glutathione peroxidase GPX4 (Homo sapiens), sequence (P36969 whole entry, looked up): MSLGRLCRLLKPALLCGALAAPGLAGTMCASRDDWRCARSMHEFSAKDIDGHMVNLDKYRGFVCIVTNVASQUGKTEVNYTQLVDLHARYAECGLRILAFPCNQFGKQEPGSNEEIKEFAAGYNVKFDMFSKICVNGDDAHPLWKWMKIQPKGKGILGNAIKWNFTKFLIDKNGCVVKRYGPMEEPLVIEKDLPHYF
Glutathione peroxidase 1 (Homo sapiens), sequence (P07203 whole entry, looked up): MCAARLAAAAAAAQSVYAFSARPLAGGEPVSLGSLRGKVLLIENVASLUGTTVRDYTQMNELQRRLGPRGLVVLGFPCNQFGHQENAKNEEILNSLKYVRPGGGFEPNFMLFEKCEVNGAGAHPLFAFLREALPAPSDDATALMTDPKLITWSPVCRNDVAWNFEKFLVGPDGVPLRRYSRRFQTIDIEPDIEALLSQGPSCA
Glucocorticoid receptor (Homo sapiens), sequence (P04150 whole entry, looked up, the tested form may be a part): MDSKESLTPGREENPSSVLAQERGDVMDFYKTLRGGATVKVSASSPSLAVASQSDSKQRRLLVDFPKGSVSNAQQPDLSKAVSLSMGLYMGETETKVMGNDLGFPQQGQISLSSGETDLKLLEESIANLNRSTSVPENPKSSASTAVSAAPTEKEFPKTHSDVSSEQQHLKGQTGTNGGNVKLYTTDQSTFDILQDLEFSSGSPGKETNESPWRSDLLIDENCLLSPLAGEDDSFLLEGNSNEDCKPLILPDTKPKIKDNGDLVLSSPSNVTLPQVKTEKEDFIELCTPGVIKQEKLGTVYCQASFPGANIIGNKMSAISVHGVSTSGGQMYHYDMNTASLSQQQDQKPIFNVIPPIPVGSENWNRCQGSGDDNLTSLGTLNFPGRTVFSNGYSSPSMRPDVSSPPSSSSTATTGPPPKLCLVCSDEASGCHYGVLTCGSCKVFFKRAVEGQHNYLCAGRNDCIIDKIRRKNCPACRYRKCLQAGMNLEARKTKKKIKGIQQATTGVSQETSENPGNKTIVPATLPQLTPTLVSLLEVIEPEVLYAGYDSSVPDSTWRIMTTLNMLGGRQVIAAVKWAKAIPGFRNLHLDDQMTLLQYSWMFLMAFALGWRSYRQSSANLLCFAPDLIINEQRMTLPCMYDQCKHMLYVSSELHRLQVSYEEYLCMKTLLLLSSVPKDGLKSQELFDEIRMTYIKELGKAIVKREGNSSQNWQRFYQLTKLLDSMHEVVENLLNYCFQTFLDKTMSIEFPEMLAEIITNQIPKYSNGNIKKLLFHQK
Calcium and integrin-binding protein 1 (Homo sapiens), sequence (Q99828 whole entry, looked up): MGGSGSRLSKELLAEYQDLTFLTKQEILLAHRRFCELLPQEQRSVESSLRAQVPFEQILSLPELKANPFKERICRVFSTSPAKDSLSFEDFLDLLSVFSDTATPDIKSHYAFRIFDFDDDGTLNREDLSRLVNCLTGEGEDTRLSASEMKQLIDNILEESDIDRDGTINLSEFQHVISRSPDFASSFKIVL
Cytochrome P450 1A2 (Homo sapiens), sequence (P05177 whole entry, looked up): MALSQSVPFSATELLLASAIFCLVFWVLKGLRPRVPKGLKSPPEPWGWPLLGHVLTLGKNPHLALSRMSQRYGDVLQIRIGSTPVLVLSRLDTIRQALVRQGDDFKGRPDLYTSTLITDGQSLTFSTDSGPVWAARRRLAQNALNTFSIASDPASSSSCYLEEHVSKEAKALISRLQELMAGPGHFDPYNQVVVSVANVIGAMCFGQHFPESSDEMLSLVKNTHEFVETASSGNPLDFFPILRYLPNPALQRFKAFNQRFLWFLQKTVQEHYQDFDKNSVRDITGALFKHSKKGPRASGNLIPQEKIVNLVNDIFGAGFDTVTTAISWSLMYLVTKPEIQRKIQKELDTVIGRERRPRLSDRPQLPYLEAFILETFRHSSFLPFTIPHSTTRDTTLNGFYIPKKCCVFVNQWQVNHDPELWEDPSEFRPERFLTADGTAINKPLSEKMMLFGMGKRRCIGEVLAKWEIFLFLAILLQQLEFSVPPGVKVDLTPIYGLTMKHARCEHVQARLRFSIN
DNA dC->dU-editing enzyme APOBEC-3G (Homo sapiens), sequence (Q9HC16 whole entry, looked up): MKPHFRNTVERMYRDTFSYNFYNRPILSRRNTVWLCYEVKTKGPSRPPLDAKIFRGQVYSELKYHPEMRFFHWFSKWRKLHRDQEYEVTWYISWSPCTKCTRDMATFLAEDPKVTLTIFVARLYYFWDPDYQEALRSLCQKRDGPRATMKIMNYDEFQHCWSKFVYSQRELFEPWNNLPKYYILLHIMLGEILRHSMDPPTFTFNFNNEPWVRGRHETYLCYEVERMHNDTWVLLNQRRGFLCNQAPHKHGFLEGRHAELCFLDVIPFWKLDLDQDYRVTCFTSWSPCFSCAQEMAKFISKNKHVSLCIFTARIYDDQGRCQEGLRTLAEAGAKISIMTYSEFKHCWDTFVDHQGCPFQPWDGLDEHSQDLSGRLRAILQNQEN
Cytochrome P450 2D6 (Homo sapiens), sequence (P10635 whole entry, looked up): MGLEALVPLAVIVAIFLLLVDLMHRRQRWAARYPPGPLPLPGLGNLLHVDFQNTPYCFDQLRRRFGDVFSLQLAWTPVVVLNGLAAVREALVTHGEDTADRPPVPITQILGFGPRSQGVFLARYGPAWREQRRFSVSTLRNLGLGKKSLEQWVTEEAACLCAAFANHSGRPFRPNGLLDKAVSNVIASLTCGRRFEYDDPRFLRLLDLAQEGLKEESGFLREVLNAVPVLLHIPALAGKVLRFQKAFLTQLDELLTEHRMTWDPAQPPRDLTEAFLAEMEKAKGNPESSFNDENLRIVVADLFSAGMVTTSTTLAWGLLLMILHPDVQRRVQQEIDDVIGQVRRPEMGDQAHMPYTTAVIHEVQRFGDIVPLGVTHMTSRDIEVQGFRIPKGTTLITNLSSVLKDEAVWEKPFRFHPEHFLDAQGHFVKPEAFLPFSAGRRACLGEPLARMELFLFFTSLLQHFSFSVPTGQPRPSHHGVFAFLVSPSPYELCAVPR
Cytochrome P450 3A4 (Homo sapiens), sequence (P08684 whole entry, looked up): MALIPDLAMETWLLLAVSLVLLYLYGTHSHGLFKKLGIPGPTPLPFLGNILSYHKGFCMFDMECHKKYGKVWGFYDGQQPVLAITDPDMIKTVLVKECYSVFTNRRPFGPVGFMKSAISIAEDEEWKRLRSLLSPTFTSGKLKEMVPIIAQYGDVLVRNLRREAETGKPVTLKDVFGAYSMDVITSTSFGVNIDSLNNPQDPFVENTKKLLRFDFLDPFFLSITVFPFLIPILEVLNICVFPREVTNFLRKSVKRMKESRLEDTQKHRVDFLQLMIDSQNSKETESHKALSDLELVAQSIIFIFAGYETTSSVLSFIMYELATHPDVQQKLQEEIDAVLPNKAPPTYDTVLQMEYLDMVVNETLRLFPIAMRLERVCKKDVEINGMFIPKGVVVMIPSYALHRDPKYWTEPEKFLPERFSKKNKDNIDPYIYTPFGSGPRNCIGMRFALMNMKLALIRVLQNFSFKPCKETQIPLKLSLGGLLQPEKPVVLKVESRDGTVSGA
Cytochrome P450 2C9 (Homo sapiens), sequence (P11712 whole entry, looked up): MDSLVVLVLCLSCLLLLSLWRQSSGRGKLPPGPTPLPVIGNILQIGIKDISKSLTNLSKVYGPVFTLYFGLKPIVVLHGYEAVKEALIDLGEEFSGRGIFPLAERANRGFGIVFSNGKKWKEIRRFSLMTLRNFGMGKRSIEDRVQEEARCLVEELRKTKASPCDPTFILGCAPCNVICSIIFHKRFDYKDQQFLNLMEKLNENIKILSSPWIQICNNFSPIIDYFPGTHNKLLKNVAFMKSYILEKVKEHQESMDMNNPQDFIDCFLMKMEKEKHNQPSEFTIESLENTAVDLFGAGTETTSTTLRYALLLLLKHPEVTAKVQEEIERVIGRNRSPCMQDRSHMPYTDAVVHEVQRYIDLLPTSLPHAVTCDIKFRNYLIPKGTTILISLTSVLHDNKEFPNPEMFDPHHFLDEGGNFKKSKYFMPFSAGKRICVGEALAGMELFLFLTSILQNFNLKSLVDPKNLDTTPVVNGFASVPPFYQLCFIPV

In the case of `COCCNC(=O)COc1ccc(OCCNC[C@H](O)COc2ccccc2)cc1`, the Potency [1] is reported as “inactive”.

With `COc1ccc2c(c1)CC[C@@H]1[C@@H]2CC[C@]2(C)[C@@H](NCCCCCCN3C(=O)C=CC3=O)CC[C@@H]12` the Potency [1] was “inactive”, the Potency [2] was “inactive” and the Potency [3] was “inactive”. For the same molecule, the Potency [4] was 13.2 µM (active), the Potency [5] was 5.25 µM (active) and the Potency [6] was “inactive”. The Potency [7] was “inactive”, the Z-AUC [8] was 0.11 (inactive) and the Z-AUC [8, 19] was 0.00217. It also gave a Z-AUC ([8]; measured here: PEO4 Z-AUC) of 0.205.

In the case of `CCCCCCCCCCCCCCC[C@@H](O)[C@H](CO)NC(=O)CCCCCCC`, the activity change, negative = inhibition [1] is reported as 6.97% [at 6.83 µM] (inactive).

In the case of `O=C(C1CCCCC1)N(CCN1CCN(c2ccccc2CO)CC1)c1ccccn1`, the Potency [1] is reported as “inactive”.

In the case of `CCCCN=C(N)NC(=N)N`, the outcome [1] is reported as “inactive”, the outcome [9] is reported as “inactive” and the outcome [10] is reported as “inactive”. The outcome [11] was “inactive”, the Potency [4] was “inactive” and the Potency [5] was “inactive”. The Potency [6] was “inactive” and the outcome [7] was “inactive [setting not given]”.

For `COC(=O)c1ccccc1NC(=O)c1ccc(F)cc1`, the Potency [12] was 200 nM (active), the Potency [13] was > 46 µM (inactive) and the Potency [14] was > 46 µM (inactive). The Potency [15] was “inactive”, the Potency [16] was 5.01 µM (active) and the Potency [17] was “inactive”. For the same molecule, the Potency [1] was “inactive”, the outcome [9] was “inactive” and the Potency [3] was “inactive”.

With `COc1ccc(S(=O)(=O)N(CCO)c2ccccc2CN(C)C/C=C/c2ccc(Cl)cc2)cc1` the Potency [1] was “inactive”, the Potency [2] was “inactive” and the Potency [4] was 7.42 µM (active). For the same molecule, the Potency [5] was 8.33 µM (active), the Potency [6] was “inactive” and the Potency [7] was “inactive”. The Z-AUC [8] was -0.289 (inactive), the Z-AUC [8, 19] was -0.166 and the Z-AUC ([8]; measured here: PEO4 Z-AUC) was 0.482.

In the case of `c1ncc(CCCC2CCNCC2)[nH]1`, the Potency [1] is reported as “inactive” and the Potency [18] is reported as “inactive”.

From PubChem BioAssay (NCATS)
